± gives the standard deviation.
Test system: MILI (PIWIL2) piRISC loaded with L1MC piRNA (26 nt)
Experiment: pre-steady-state target cleavage rate (min^-1); guide: L1MC piRNA 5'p-UAACUAAAUACUAUGCAAGCUGUAGG; MIWI and MILI are mouse PIWI proteins and EfPiwi is from a freshwater sponge; tags in brackets are library labels; higher = faster piRNA-guided slicing of the target
Conditions: auxiliary factor: 500 nM mouse GTSF1
How it was run: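 The pre-steady-state cleavage rate was calculated from a burst-and-steady-state fit. Data came from Cleave-'n-Seq, in which […] transcribed, DNA-blocked target RNA library was mixed with 1 nM active affinity-purified piRISC carrying one synthetic guide, with or without 500 nM GTSF1 partner protein, in HEPES–potassium acetate buffer at 33 °C for 0–8 or 0–960 min. Uncleaved targets were sequenced and normalised to depth and to weakly complementary targets, three trials were pooled, and k3 was capped at 0.0001 min^-1.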
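Also: 1 nM active piRISC with 0.1 nM target library at 33 °C single turnover.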

UCCUGCUACACGUUGCAUAGUAUUUUCAAA and UCCUGGAUGAGCUUGCAUACUAUUUACUUA are within error of each other in “pre-steady-state target cleavage rate” value: 0.00757 ± 0.0052 for the first, 0.00478 ± 0.0043 for the second.

UCCUGGAUGUCCUUGCAUAGAUAUUAGUUA and UCCUCCUACAGCUUGCUAUGUAUUUAGAAA are within error of each other in “pre-steady-state target cleavage rate” value: 0.00447 ± 0.0038 for the first, 0.00902 ± 0.0042 for the second.

UCCUGGUACAGCUUGCAUAGUUUUAGUUA and UCCUGGAACAGCUUGCAUAGUAAUUACUUA are within error of each other in “pre-steady-state target cleavage rate” value: 0.00982 ± 0.0052 for the first, 0.023 ± 0.0082 for the second.

First: UCCUCCUACAGCUUGCAUACUAUAUAGUUA
Second: UCCUCCUACAGCUUGCAUACUUUUUAGUUA
The “pre-steady-state target cleavage rate” value of the first is higher: 0.0619 ± 0.015 for the first, 0.00693 ± 0.0043 for the second.

UCCUGGAUGAGCUUGCAUAGUAUAUAGAAA and UCCUGGAUGUCCUUGCAUAGUUUUUUGUUA are within error of each other in “pre-steady-state target cleavage rate” value: 0.00651 ± 0.005 for the first, 0.00821 ± 0.0052 for the second.

First: UCCUGCUACAGCUACCAUAGUAUUUAGAAA
Second: UCCUGGAUGUCGUUGCAUAGUAUUAAGUUA
The “pre-steady-state target cleavage rate” value of the first is lower: 0.0677 ± 0.021 for the first, 0.142 ± 0.028 for the second.

Compared with UCCUGGAACAGCUUGCAUAGUAUAAUCAAA, UCCUGGAACUCCUUGCAUAGUAUUUUCAAA is lower in “pre-steady-state target cleavage rate” value: 0.0568 ± 0.016 for the first, 0.0315 ± 0.0074 for the second.

Compared with UCCUGGAUGAGCUUGCUAAGUAUUUAGUAA, UCCUGGAUGUCGAACCAUAGUAGUUUAGUUA is lower in “pre-steady-state target cleavage rate” value: 0.0109 ± 0.0046 for the first, less than 0.0001 for the second.

Compared with UCCUGGAUGUGCUUGCAUAGUCAUUUAGUUA, UCCUCCUACUGCUUGCAUAGUAUUUAGUAA is higher in “pre-steady-state target cleavage rate” value: 0.00678 ± 0.0044 for the first, 0.126 ± 0.017 for the second.

Going from UCCUGGAUGAGCUUGCAUAGUUAAUAGUUA to UCCUCCUAGUCCUUGCAUAGUAUUUACAAA, the “pre-steady-state target cleavage rate” value rises from 0.00524 ± 0.004 to 0.0299 ± 0.0097.

First: UCCUGGUACAGCUAGCAUAGUAUUUUCAAA
Second: UCCUGGAACAGCUUGCAUAGUAUAUACUUA
The “pre-steady-state target cleavage rate” value of the first is higher: 0.0662 ± 0.02 for the first, 0.0233 ± 0.01 for the second.

UCCUGGUACAGCAAGCAUAGUAUUUUCAAA and UCCUGCUACAGCUUGCAUAGUAUUUAUUA are within error of each other in “pre-steady-state target cleavage rate” value: 0.0777 ± 0.022 for the first, 0.0696 ± 0.017 for the second.

Going from UCCUGGUACAGCUUGCAUAGUUUUUUCAAA to UCCUGGAUGUCGAACGUUAGUAUUUAGUA, the “pre-steady-state target cleavage rate” value falls from 0.0153 ± 0.0075 to less than 0.0001.

First: UCCUCCUACAGCUUGCAAUGUAUUUAGUAA
Second: UCCUGCUACAGCUUGCAAUGUAUUUUCAAA
The “pre-steady-state target cleavage rate” value of the first is higher: 0.0921 ± 0.012 for the first, 0.00975 ± 0.0041 for the second.

Same assay, conditions: auxiliary factor: none (no GTSF1)

UCCUGGUACAGCUUCGUUAGUAUUUAGAAA and UCCUGGAUGUCGAACGUAAGUAUUUAGUUUA cannot be ordered by “pre-steady-state target cleavage rate” value: less than 0.0001 for the first, less than 0.0001 for the second.

UCCUGGAUGUCGAACGUAUGCUAUUUAGUUA and UCCUGGAUGUCGAACGUAACAAUUUAGUUA cannot be ordered by “pre-steady-state target cleavage rate” value: less than 0.0001 for the first, less than 0.0001 for the second.

UCCUGGAUGUCGAACGUAAGAUAUUUAGUUA and UCCUGGAUGUCGAAGCAUAGUAAUAAGUUA cannot be ordered by “pre-steady-state target cleavage rate” value: less than 0.0001 for the first, less than 0.0001 for the second.

Compared with UCCUGGUACAGCUUGCAUAGCUAUUUAGUUA, UCCUGGAUGUCGAUCCAUAGUAUUUAGAUA is lower in “pre-steady-state target cleavage rate” value: 0.0041 ± 0.004 for the first, less than 0.0001 for the second.

UCCUGGAUGUCGAACGUAUGUAUUUAGUA and UCCUGGAUGUCGAACCAUACUAUUUAGUUA cannot be ordered by “pre-steady-state target cleavage rate” value: less than 0.0001 for the first, less than 0.0001 for the second.

“UCCUGGAUGAGCUUGCUAUCAUAAAUCAAA [g15:g21:cont:t1A]” and UCCUGGAUGUCGAACCUUAGUAUUUAGAUA cannot be ordered by “pre-steady-state target cleavage rate” value: less than 0.0001 for the first, less than 0.0001 for the second.

— the supplement of paper PMC10338343
